High-throughput results as filed in PubChem BioAssay.
AmpC inh no detg: qHTS Inhibitors of AmpC Beta-Lactamase (assay without detergent); P00811; AmpC nitrocefin hydrolysis, absorbance 480 nm, 0.0001% Triton; Potency, µM (titrated, usually from 57.1 µM), inactives show at the top dose activity change, negative = inhibition, usual class: inhibitors; 330,000 compounds, 0.52% hits; AID 485341, 2010;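 further: plate controls were no compound for no effect and no enzyme for full effect; nearly all actives have a fitted effect of over 20% in size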
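20 mM phosphate pH 7.0 + 0.01% (detergent screen) or 0.0001% Triton X-100; 5.3 nM AmpC reagent; cpd preinc 15 min RT; nitrocefin (800 uM stock) to start; A480 q20 s × 4 min; Activity was normalised to no-enzyme and no-compound control wells.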
Sm TGR block: qHTS Assay for the Inhibitors of Schistosoma Mansoni Peroxiredoxins; AID 485364, 2010; 360,000 compounds, 3% hits; Potency, µM (series often up to 114 µM), for the others: at the highest dose activity change, negative = inhibition, most hits filed as inhibitors; purified TGR, DTNB reduction, TNB absorbance 405 nm; further: nearly all actives have a fitted effect of over 60% in size
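First, TGR (20 nM dispensed) and NADPH were mixed with compound. Second, a 15 min room-temperature incubation followed. Third, further NADPH and then DTNB were added to start the reaction. Finally, TNB absorbance was monitored kinetically.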
RE007 growth inh: qHTS Assay for Inhibitors of the HIV-1 protein Vpr | S. pombe RE007 Vpr strain, BacTiter-Glo ATP luminescence, 24 h | Potency, µM (titrated, usually from 92.2 µM), for the others: top-dose activity change, negative = less growth, usual class: inhibitors | 360,000 compounds, 0.21% hits; active means well fitted falling curve with a large enough effect; inconclusive means small, poorly fitted or top-dose-only effect; inactive means no such curve, though single readings can be large or run the other way; further: nearly all actives have a fitted effect of over 50% in size
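Fission yeast RE007 carrying one integrated HIV-1 vpr copy, seeded at OD 0.01 in PMG+AL medium with 23 nL pinned compound. Grown 24 h at 30 degrees; viability read by BacTiter-Glo luminescence after 5 min.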
AmpC inh detg: qHTS Inhibitors of AmpC Beta-Lactamase (assay with detergent). P00811. AmpC hydrolysis of nitrocefin, absorbance 480 nm, 0.01% Triton. Potency, µM (highest dose often 114 µM), for the others: top-dose activity change, negative = inhibition, usual class: inhibitors. 370,000 compounds, 0.041% hits;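 further: 0% = no-compound wells and -100% = no-enzyme wells; nearly all actives have a fitted effect of over 25% in size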
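AmpC (5.3 nM in the dispensed reagent) in 20 mM phosphate pH 7.0 with 0.01% (detergent screen) or 0.0001% Triton X-100 was preincubated with compounds for 15 min at room temperature. Nitrocefin was then added from an 800 uM solution, and hydrolysis was followed at 480 nm.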
FBPA Giardia inh: qHTS Assay for Inhibitors of Fructose-1,6-bisphosphate Aldolase from Giardia Lamblia; 290,000 compounds, 0.71% hits; purified Giardia FBPA; Potency, µM (titrated, usually from 59.6 µM), without a hit: at the highest dose activity, negative = inhibition, usual class: inhibitors; AID 2451, 2010; further: nearly all actives have a fitted effect of over 55% in size
Target sequence (A8B2U2 whole entry, looked up): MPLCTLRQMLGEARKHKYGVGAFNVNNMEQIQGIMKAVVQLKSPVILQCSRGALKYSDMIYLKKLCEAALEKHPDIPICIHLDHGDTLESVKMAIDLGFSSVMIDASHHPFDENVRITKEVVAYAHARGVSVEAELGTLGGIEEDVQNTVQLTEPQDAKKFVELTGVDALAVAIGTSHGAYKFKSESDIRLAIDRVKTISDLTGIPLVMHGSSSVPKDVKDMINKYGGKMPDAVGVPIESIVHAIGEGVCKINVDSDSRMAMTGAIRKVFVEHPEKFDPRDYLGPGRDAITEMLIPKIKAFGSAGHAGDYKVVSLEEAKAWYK
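Giardia FBPA (40 nM reagent) was preincubated 10 min at RT with compound (up to 57.5 uM final), then substrate plus GAPDH/TPI/NAD/arsenate coupling system with diaphorase/resazurin was added; resorufin fluorescence (525/598 nm) was read after 20 min.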
Numbers without * were called inactive. Most compounds without a hit are left out; they make up all but 3.4% or so of the library. Unless noted, the call rests on the fitted dose curve; in most records, active means well fitted curve in the direction sought with a large enough effect; inconclusive means small, poorly fitted or top-dose-only effect, or another doubt; inactive means no such curve, though single readings can be large; an effect the other way counts as inactive or inconclusive. Unless noted, on the % scale 0 is the no-effect control and ±100 the full control effect; potency means the concentration at half of the fitted maximal effect.

Results for Cc1cc(NC(=O)CCl)nn1C ?
AmpC inh no detg: -16%; Sm TGR block: 28µM*; RE007 growth inh: 4%; AmpC inh detg: -5%; FBPA Giardia inh: 1%

What do the screens show for `COc1ccc(C[C@H]2CN3C(=NC[C@@H]3C(C)C)N2CCNC(=O)CCC2CCCCC2)cc1`?
AmpC inh no detg: 61%; Sm TGR block: -2%; RE007 growth inh: 7%; AmpC inh detg: 8%; FBPA Giardia inh: 4%

What do the screens show for `Cc1nc([N+](=O)[O-])c(Br)n1CC(=O)c1ccc(Br)cc1`?
AmpC inh no detg: -6%; Sm TGR block: 11µM*; RE007 growth inh: -9%; AmpC inh detg: inconclusive; FBPA Giardia inh: 0%

How did CCCc1nnc(NC(=O)CN2CCN(C)CC2)s1 do in these assays?
Sm TGR block: 1%; RE007 growth inh: 15%; AmpC inh detg: 2%; FBPA Giardia inh: inconclusive

What do the screens show for `O=C(CSc1nnc(-c2ccccn2)n1Cc1ccco1)c1ccc(Cl)cc1`?
AmpC inh no detg: 8%; Sm TGR block: 20µM*; RE007 growth inh: 4%; AmpC inh detg: -13%; FBPA Giardia inh: 1%

What do the screens show for `Cc1cccc(/C=N/NC(=O)c2cc(Br)ccc2OCc2ccccc2)n1`?
AmpC inh no detg: -21%; Sm TGR block: 20%; RE007 growth inh: 1%; AmpC inh detg: -13%; FBPA Giardia inh: -7%

What do the screens show for `Cc1cn(C2OC(COC(=O)c3ccccc3)C(OC(=O)c3ccccc3)C2OC(=O)c2ccccc2)c(=O)[nH]c1=O` (centres undefined)?
AmpC inh no detg: -17%; Sm TGR block: -15%; RE007 growth inh: 4%; AmpC inh detg: -2%; FBPA Giardia inh: 4%

How did O=C(NC1CCCCC1)N(Cc1cc2cc3c(cc2[nH]c1=O)OCCO3)C1CCCCC1 do in these assays?
AmpC inh no detg: -13%; Sm TGR block: 2%; RE007 growth inh: 1%; AmpC inh detg: inconclusive; FBPA Giardia inh: -5%

What do the screens show for `Cc1ccc(CNC(=O)OC2CC3CC2[C@H]2CCCCN2C3=O)cc1` (some centres undefined)?
RE007 growth inh: -1%

Results for CC(=O)c1ccc(OCc2cc(C(=O)N3CCC[C@H]3CO)no2)cc1 ?
AmpC inh no detg: -7%; Sm TGR block: 50µM*; RE007 growth inh: 5%; AmpC inh detg: 0%

How did CC(NC(=O)/C=C/c1ccco1)c1nc2ccccc2n1Cc1c(Cl)cccc1Cl (centres undefined) do in these assays?
AmpC inh no detg: -39%; Sm TGR block: 25µM*; RE007 growth inh: -3%; AmpC inh detg: -14%; FBPA Giardia inh: 2%

How did Cc1cc(C)c2c(c1)[C@@H]1C=CC[C@@H]1[C@H](c1ccc(S(=O)(=O)N3CCOCC3)cc1)N2 do in these assays?
AmpC inh no detg: 13%; Sm TGR block: 2.8µM*; RE007 growth inh: -2%; AmpC inh detg: -13%; FBPA Giardia inh: -2%

Results for CCOC(=O)c1cnc2c(Cl)cc(Cl)cc2c1NCCCN1CCOCC1 ?
AmpC inh no detg: -3%; Sm TGR block: 13µM*; RE007 growth inh: 3%; AmpC inh detg: inconclusive; FBPA Giardia inh: 5%

Results for Oc1ccc(/C=N/N(c2ccccc2)c2ccccc2)c(O)c1O ?
AmpC inh no detg: 28µM*; Sm TGR block: 40µM*; AmpC inh detg: 4%

How did CC(=O)N(CCC(Cc1ccccc1)c1ccco1)Cc1ccco1 (centres undefined) do in these assays?
AmpC inh no detg: 43%; Sm TGR block: 22µM*; RE007 growth inh: 14%; AmpC inh detg: -2%; FBPA Giardia inh: 3%

What do the screens show for `Cc1ccc(CNc2ccc3c(c2)OCO3)cc1`?
Sm TGR block: 45µM*; RE007 growth inh: -20%; AmpC inh detg: -5%; FBPA Giardia inh: inconclusive

Results for O=c1cc(O)nc[nH]1 ?
AmpC inh no detg: -2%; Sm TGR block: -3%; RE007 growth inh: -9%; AmpC inh detg: -19%; FBPA Giardia inh: 4%

Results for Cc1cc(NC2=CC(=O)C(=O)c3ccccc32)no1 ?
RE007 growth inh: -28%
